# Most compounds without a hit are left out; they make up all but 7.2% or so of the library.
# AHR act: activators of human aryl hydrocarbon receptor | P35869 | AHR-responsive luciferase reporter cells, luminescence | activation, % at 5 µM | actives 2.5% (n = 320,000) | AID 2796; in the data active = activation above about 47%;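 note: 0% = vehicle wells and 100% = reference agonist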
# VLA-4 inh: inhibition in a human VLA-4 binding assay | inhibition, % (about 7 µM as worked out from the volumes in the protocol) | actives 0.2% (n = 330,000) | P13612 | VLA-4 expressing cells, ligand binding flow cytometry; in the data active = inhibition above about 50%
# Target sequence (P13612 whole entry, looked up): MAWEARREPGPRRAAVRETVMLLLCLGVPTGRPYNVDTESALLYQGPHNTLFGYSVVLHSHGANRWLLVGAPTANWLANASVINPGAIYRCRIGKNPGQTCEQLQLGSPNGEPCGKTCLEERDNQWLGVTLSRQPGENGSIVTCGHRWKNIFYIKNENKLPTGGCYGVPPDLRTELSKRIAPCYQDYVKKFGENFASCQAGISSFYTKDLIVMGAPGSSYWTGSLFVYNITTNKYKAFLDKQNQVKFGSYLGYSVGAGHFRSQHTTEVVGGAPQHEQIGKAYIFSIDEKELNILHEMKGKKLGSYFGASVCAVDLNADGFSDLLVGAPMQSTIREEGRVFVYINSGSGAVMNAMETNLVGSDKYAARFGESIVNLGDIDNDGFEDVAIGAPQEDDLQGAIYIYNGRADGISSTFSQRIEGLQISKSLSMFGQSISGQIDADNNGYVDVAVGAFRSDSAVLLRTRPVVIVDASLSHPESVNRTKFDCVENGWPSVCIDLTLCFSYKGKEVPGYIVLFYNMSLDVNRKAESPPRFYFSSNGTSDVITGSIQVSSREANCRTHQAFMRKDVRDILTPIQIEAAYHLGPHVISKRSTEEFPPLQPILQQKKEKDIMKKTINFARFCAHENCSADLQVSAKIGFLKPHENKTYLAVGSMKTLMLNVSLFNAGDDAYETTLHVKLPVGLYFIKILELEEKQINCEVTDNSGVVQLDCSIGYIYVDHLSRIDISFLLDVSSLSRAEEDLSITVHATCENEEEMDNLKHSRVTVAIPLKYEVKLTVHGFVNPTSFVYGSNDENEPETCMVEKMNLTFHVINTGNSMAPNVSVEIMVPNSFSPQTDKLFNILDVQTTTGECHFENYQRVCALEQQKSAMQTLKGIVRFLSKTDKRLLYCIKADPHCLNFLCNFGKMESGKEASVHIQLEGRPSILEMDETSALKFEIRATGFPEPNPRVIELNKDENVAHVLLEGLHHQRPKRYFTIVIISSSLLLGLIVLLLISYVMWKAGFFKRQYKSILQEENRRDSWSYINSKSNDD
# A1 inh: inhibitors of the anti-apoptotic protein A1, read as caspase activation; MEF A1-2A-BIM cells, Caspase-Glo 3/7 luminescence, 3 h; percent of clofoctol response, vehicle zero; caspase activation, % (test concentration not listed); actives 0.066% (n = 330,000); AID 2462;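 active = over half of replicate activation scores above 10%, or exactly half above 10 with the replicate mean above 10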
# ALR inh: human ALR oxidase inhibition via reduced H2O2; actives 3.8% (n = 290,000); inhibition, % (no concentration beside the values); P55789; purified ALR, DTT oxidation, H2O2 HRP-luminol luminescence; AID 485317;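 active = mean replicate inhibition above about 79%, with every replicate also reaching it, limit read from the data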
# Efflux pump inh: blocks antifungal efflux pumps in multiplex yeast assay; S. cerevisiae Candida pump triplex, Nile Red efflux; inhibition, % at 10 µM; actives 0.44% (n = 330,000); AID 485275;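 active = plate passing quality check with inhibition over a set limit, or well fluorescence over plate mean plus 4 SD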;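 note: Nile Red retained in pooled yeast measured as flow cytometry median fluorescence; 0% = buffer negative control and 100% = Enniatin B positive control; higher means more Nile Red kept so more efflux inhibition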
# SUMO Mot1 rescue: inhibitors of SUMOylation pathway: yeast Mot1-301 growth rescue; S. cerevisiae Mot1-301 growth rescue, ATP luminescence, 38.5C; percent above DMSO median, 100 means doubled; growth rescue, % at 18.8 µM; actives 1% (n = 320,000); AID 2716;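 active = every valid replicate shows activation above 250% relative to neutral control wells; inactive = the rest, any valid replicate at or below 250%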;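 note: OY570 slx delta 5 strain wells were the positive control but not used for scaling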
# * = called active by the depositor; ? = inconclusive; / = not tested or not shown.
SMILES,AHR act,VLA-4 inh,A1 inh,ALR inh,Efflux pump inh,SUMO Mot1 rescue
O=C(Nc1ccc(Oc2cccc3ccccc23)cc1)c1ccco1,-16,3,0,-6,0,41
COC(=O)c1cccc(N(C(=O)c2cnccn2)C(C(=O)NC2CCCCC2)c2cn(C)nc2C)c1 (stereo not given),-3,-14,0,-20,0,35
O=C(Nc1ccc(O)cc1)/C(=C/c1ccco1)NC(=O)c1ccccc1,0,2,0,99*,0,7
O=C(/C=C/c1ccccc1[N+](=O)[O-])Nc1cccc(S(=O)(=O)NC2=NCCCCC2)c1,3,22,/,/,0,/
O=c1c2cc(Cl)ccc2nc(-c2ccccc2)n1O,20,5,-1,-16,0,5
COc1cccc(N2CCN(S(=O)(=O)c3cn(C)cn3)CC2)c1,1,2,1,96*,0,-10
COCc1nnc(NC(=O)COc2ccc3c(c2)OCO3)s1,10,2,0,-33,0,0
CC(=O)Oc1c(C)cc(O)c2ccccc12,14,13,2,53,0,-9
CCOC(=O)c1cc(C(C)C)sc1NC(=O)COC(=O)CCS(=O)(=O)c1ccccc1,1,6,0,-1,1,5
CCOc1ncccc1C(=O)Nc1nnc(C)s1,-3,-3,-1,11,0,-23
CC1(C)CC(=O)C2=C(C1)N(c1ccccc1)C(=O)CC2c1ccc(O)cc1 (stereo not given),-1,7,?,/,0,298
CCCCC(=O)NC(c1ccco1)c1cc(Cl)c2cccnc2c1O (stereo not given),10,-12,-1,-26,0,-9
Cc1[nH]c2ccccc2c1C(=O)C(=O)N1CCN(c2ccccc2Cl)CC1,4,6,0,5,0,-21
COc1ccc(-c2csc(NC(=O)CSc3nnnn3C)n2)cc1OC,12,-6,0,98*,0,4
Nc1ncnc2c1ncn2C1O[C@H](CO)[C@@H](O)[C@@H]1O (stereo not given in full),1,19,-1,-2,0,-9
COc1ccc(C(C(=O)NC2CCCC2)N(CCCO)C(=O)c2snc(C(N)=O)c2N)cc1 (stereo not given),0,1,0,1,0,-4
CCN(CCO)c1ccc(N=Nc2cc(C)[nH]n2)cc1,-8,3,-4,84*,0,-3
CCOC(=O)Cc1cc(=O)c2c(=O)n(-c3ccccc3)[nH]c2[nH]1,-3,-5,1,78*,0,3
Cc1ccc2c(c1)sc(C)[n+]2CCCS(=O)(=O)[O-],-2,4,-2,10,0,-4
CC(=O)NCC(=O)OCC(=O)c1ccc2ccccc2c1,2,6,-2,-5,0,-7
CC(=O)Nc1ccc(S(=O)(=O)NNc2ccc([N+](=O)[O-])cc2)cc1,1,11,-1,98*,0,296*
CC(=O)Nc1ccc(N=Cc2ccc[nH]2)cc1,0,3,1,98*,0,-9
O=C(NCC1CCOCC1)C1CCC(=O)N(Cc2cccc(C(F)(F)F)c2)C1 (stereo not given),-1,6,0,-1,0,-6
CCCOc1cccc(C2C(C(=O)c3ccc(C)o3)=C(O)C(=O)N2c2nc(C)c(C(C)=O)s2)c1 (stereo not given),5,-11,0,97*,0,4
CCn1cnc2cc(NCc3ccc(C)cc3)ccc21,34,-4,-2,87*,0,25
SMILES,AHR act,VLA-4 inh,A1 inh,ALR inh,Efflux pump inh,SUMO Mot1 rescue
O=C(/C=C/c1ccc(Br)cc1)NCCCn1ccnc1,38,3,?,/,1,-2
Cc1ccc(N2C(=O)CN(Cc3cccs3)C2=S)cc1C,1,-5,1,96*,0,21
CCN(CC)S(=O)(=O)c1cc(NC(=O)C(C)N2CCc3ccccc32)ccc1C (stereo not given),10,-23,0,-1,0,-5
COc1ccc(NC(=O)CN(C)C(=O)c2ccc3c(c2)S(=O)(=O)N=C2CCCCCN23)cc1,2,-3,0,-8,0,-8
CCCC(=O)NC(=S)Nc1cccc2c(O)cccc12,10,5,2,91*,0,-4
CCC1CCCCN1C(=O)c1sc2ncnc(N(CC)CC)c2c1C (stereo not given),59*,3,-1,0,0,1
CN(C)C(=O)CSc1nc2ccccc2c(=O)[nH]1,11,5,0,-5,0,-29
COc1cc(/C=N/NC2=NCCCCC2)ccc1O,4,20,0,95*,0,36
O=C(NCCS(=O)(=O)N1CCN(c2ccccc2F)CC1)c1c(F)cccc1F,-1,4,2,2,0,-11
Cc1ccc(-c2nc(CS(=O)CC(=O)NCCN3CCCCC3C)c(C)o2)cc1 (stereo not given),3,2,0,98*,0,27
Cn1c(N)c(C(=O)COC(=O)[C@H](Cc2ccccc2)N2C(=O)c3ccccc3C2=O)c(=O)n(C)c1=O,58*,16,0,2,0,-3
COc1ccc(NC(=O)CSc2nc(N)c(NC(=O)c3cccs3)c(=O)[nH]2)cc1,1,13,-1,2,0,-3
COc1ccccc1CNCC(=O)Nc1ccc(N2CCOCC2)cc1,7,-3,1,99*,0,11
C=C(C)C(=O)Nc1ccc(NC(C)C)cc1,2,-5,-3,99*,0,189
O=c1c2ccccc2[nH]c(=S)n1CCCN1CCOCC1,2,8,0,87*,0,-2
c1ccc(CNc2ncnc3nc[nH]c23)nc1,4,-6,1,10,0,-9
CCCn1nnnc1NCc1cccc(OC)c1,0,4,0,-2,1,10
COC(=O)c1cn(CC(=O)Nc2ccc(OC)cc2)c2ccccc12,0,17,1,-1,1,-11
CN(C)c1ccc(NC(=O)c2cnsn2)cc1,31,-16,-3,99*,0,231
CC(C)(C)C1CCC(=NNC(=O)c2ccccc2-n2cccc2)CC1 (stereo not given),70*,-5,0,5,0,-13
S=C(NCc1ccccc1)N1CCCCC1,-4,-3,0,-2,0,27
Nc1ccc2nc(CCCCCCCCc3nc4ccc(N)cc4[nH]3)[nH]c2c1,1,1,1,96*,0,129

# Source: PubChem BioAssay
